Experiment in all cases: DAPPL (digital affinity profiling via proximity ligation, sequencing); 10 mM Tris-HCl pH 7.5, 50 mM NaCl, 1 mM DTT, 4% glycerol, room temperature, 30 min; GST-TFs on glutathione beads, 16-mer random dsDNA library, 0.1% formaldehyde crosslink after washing; high values mean tight binding
The target of assay [1] is T1, FLI1 (Homo sapiens, UniProt Q01543 1-452).
T1 sequence: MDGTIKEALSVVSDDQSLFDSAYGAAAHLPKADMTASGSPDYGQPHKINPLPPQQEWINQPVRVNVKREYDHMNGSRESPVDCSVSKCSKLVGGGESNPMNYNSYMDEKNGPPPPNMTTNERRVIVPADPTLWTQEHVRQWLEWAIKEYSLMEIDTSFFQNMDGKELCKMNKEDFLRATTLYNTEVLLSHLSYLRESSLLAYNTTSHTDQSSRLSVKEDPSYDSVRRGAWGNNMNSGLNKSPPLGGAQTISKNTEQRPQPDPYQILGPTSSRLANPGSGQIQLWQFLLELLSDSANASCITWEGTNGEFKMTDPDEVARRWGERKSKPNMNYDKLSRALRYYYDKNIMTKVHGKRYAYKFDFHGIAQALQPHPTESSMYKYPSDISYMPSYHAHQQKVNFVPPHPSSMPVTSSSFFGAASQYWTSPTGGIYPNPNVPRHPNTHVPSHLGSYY
The note with it: protein: recombinant; tags: N-terminal GST; dsDNA, one strand shown. Put shortly:
(§1)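 Pools were built from human transcription factors expressed in yeast as GST fusions, captured on glutathione beads and DNA-barcoded, along with a tag-only sample. Incubation with 200 nmole of a 16-mer random double-stranded DNA library lasted 30 min at room temperature in Tris/NaCl/DTT/glycerol buffer, and was followed by washing, 0.1% formaldehyde crosslinking, proximity ligation, PCR amplification and Illumina NextSeq500 sequencing. Binding signal is the quotient of each hexamer's read frequency for a factor and its frequency for the tag-only sample.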

Assay [2] addresses T2, ELK1 (Homo sapiens, UniProt P19419 1-428).
T2 sequence: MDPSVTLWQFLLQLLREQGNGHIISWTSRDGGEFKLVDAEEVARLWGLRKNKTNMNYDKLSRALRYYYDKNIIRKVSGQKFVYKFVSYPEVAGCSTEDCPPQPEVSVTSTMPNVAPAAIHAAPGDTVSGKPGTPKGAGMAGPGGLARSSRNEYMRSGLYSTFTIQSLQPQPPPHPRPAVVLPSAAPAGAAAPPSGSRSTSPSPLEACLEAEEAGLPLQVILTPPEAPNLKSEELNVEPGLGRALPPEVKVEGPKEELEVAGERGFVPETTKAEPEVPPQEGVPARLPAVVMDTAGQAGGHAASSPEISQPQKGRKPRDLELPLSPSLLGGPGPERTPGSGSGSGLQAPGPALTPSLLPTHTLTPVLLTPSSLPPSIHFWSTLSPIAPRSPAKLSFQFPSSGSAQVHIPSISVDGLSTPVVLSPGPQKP
The following applies: protein: recombinant; tags: N-terminal GST; dsDNA, one strand shown. Put shortly:
as §1

Assay [3] concerns the target T3, GABPA (Homo sapiens, UniProt Q06546 1-454).
T3 sequence: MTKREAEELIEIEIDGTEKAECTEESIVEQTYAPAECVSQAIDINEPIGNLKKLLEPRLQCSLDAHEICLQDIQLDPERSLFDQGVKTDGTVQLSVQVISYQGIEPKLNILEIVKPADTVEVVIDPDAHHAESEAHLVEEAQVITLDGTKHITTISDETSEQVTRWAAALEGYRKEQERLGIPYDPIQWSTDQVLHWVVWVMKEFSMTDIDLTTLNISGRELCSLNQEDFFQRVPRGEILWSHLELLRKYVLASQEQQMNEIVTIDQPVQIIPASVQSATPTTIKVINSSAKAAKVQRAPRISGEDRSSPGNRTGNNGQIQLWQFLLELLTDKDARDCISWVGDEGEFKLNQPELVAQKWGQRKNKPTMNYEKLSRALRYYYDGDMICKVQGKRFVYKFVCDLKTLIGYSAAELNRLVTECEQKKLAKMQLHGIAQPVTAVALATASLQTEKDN
The note with it: protein: recombinant; tags: N-terminal GST; dsDNA, one strand shown. Put shortly:
as §1

Assay [4] has as its target T4, ERG (Homo sapiens, UniProt P11308 1-479).
T4 sequence: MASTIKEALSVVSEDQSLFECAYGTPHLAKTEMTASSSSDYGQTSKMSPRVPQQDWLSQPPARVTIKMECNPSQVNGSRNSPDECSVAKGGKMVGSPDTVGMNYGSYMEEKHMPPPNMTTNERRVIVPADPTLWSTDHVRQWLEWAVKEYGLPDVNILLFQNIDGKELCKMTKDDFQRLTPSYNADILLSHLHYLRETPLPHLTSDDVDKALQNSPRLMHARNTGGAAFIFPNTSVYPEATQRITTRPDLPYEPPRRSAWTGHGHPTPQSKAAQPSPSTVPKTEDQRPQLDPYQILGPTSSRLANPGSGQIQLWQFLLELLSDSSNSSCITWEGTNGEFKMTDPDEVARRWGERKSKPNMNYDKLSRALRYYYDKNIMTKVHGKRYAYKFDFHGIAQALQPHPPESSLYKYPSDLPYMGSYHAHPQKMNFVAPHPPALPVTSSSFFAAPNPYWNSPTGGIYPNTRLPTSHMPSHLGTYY
The following applies: protein: recombinant; tags: N-terminal GST; dsDNA, one strand shown. Put shortly: as §1

In assay [5] the target is ELF1 (Homo sapiens, UniProt P32519 1-619). The note with it: protein: recombinant; tags: N-terminal GST; dsDNA, one strand shown. The essentials: as §1
Assay [6] addresses T5, EHF (Homo sapiens, UniProt Q9NZC4 1-300).
T5 sequence: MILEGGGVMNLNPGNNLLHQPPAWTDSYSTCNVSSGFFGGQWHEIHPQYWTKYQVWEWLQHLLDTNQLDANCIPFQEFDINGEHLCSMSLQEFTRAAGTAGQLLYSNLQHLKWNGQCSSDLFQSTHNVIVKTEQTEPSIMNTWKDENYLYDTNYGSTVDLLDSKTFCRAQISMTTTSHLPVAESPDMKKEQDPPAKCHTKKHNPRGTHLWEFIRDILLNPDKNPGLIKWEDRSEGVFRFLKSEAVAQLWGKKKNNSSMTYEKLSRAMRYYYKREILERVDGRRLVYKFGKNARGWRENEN
The note with it: protein: recombinant; tags: N-terminal GST; dsDNA, one strand shown. Put shortly: as §1

The target of assay [7] is SPI1 (Homo sapiens, UniProt P17947 1-270). The following applies: protein: recombinant; tags: N-terminal GST; dsDNA, one strand shown. The essentials:
as §1

The target in assay [8] is SPIB (Homo sapiens, UniProt Q01892 1-262). The note with it: protein: recombinant; tags: N-terminal GST; dsDNA, one strand shown. The essentials:
as §1

The target of assay [9] is T6, ELK3 (Homo sapiens, UniProt P41970 1-407).
T6 sequence: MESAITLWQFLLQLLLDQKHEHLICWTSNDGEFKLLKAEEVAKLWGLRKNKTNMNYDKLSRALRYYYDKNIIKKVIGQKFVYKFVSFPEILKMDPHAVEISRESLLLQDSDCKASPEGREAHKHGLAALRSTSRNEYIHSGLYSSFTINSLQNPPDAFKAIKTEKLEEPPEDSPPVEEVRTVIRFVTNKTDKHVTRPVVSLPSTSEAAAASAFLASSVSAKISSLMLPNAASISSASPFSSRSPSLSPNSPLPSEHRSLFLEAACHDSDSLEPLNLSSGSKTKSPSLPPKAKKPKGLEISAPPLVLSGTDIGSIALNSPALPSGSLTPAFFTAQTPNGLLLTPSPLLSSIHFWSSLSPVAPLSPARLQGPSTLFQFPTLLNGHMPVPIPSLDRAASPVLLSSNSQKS
The following applies: protein: recombinant; tags: N-terminal GST; dsDNA, one strand shown. The essentials:
as §1

In assay [10] the target is T7, FEV (Homo sapiens, UniProt Q99581 1-238).
T7 sequence: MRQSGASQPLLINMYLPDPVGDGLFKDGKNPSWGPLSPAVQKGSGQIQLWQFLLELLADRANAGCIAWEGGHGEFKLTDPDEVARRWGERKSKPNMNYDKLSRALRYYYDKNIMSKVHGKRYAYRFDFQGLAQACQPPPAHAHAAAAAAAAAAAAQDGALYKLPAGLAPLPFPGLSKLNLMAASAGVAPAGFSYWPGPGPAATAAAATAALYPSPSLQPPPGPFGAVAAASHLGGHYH
The note with it: protein: recombinant; tags: N-terminal GST; dsDNA, one strand shown. The essentials:
as §1

The target in assay [11] is ETV5 (Homo sapiens, UniProt P41161 1-510). The following applies: protein: recombinant; tags: N-terminal GST; dsDNA, one strand shown. Put shortly:
as §1

In assay [12] the target is HSF1 (Homo sapiens, UniProt Q00613 1-529). The note with it: protein: recombinant; tags: N-terminal GST; chain copies: 3; dsDNA, one strand shown. The essentials:
as §1

Assay [13] concerns the target T8, SPIC (Homo sapiens, UniProt Q8N5J4 1-248).
T8 sequence: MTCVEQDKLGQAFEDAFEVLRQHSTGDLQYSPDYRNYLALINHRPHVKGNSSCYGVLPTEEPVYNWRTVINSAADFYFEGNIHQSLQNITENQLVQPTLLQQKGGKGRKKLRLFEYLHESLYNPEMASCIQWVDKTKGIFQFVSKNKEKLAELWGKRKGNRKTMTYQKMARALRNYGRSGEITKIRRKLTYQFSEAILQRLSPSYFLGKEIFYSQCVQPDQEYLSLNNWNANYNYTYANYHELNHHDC
The note with it: protein: recombinant; tags: N-terminal GST; dsDNA, one strand shown. The essentials: as §1

Assay [14] addresses ELF4 (Homo sapiens, UniProt Q99607 1-663). The note with it: protein: recombinant; tags: N-terminal GST; dsDNA, one strand shown. The essentials: as §1
For assay [15], the target named is T9, ELK4 (Homo sapiens, UniProt P28324-2 1-405).
T9 sequence: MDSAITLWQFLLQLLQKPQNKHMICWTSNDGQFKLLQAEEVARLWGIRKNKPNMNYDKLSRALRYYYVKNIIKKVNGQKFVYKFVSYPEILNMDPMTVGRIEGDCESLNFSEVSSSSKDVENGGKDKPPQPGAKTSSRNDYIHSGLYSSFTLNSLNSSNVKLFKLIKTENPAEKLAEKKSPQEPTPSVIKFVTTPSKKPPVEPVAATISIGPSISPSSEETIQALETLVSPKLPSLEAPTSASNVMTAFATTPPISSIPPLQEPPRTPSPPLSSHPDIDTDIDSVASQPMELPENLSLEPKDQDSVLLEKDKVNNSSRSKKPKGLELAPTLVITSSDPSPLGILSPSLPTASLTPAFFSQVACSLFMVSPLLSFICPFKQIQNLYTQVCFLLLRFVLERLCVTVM
The following applies: protein: recombinant; tags: N-terminal GST; dsDNA, one strand shown. Put shortly: as §1

The target in assay [16] is T10, ETV2 (Homo sapiens, UniProt O00321 1-342).
T10 sequence: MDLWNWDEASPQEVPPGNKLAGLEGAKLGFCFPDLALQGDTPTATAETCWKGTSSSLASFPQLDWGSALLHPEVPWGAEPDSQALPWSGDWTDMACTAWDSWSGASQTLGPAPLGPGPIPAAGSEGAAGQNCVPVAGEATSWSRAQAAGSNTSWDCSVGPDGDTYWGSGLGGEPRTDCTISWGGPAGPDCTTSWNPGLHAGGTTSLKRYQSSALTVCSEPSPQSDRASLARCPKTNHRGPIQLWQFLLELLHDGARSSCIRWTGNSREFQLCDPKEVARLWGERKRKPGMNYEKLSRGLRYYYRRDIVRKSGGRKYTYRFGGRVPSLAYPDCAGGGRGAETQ
The following applies: protein: recombinant; tags: N-terminal GST; dsDNA, one strand shown. The essentials: as §1

Assay [17] concerns the target T11, ELF3 (Homo sapiens, UniProt P78545 1-371).
T11 sequence: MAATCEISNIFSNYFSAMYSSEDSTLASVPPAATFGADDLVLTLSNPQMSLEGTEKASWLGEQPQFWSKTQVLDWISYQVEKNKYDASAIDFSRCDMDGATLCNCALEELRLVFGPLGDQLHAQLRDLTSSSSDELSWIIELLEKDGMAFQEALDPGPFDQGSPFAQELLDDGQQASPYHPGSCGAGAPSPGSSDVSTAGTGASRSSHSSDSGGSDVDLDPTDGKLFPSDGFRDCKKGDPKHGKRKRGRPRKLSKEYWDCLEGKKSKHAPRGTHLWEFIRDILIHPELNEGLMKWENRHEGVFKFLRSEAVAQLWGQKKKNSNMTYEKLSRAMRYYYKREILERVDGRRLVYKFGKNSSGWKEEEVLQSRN
The note with it: protein: recombinant; tags: N-terminal GST; dsDNA, one strand shown. The essentials:
as §1

Assay [18] addresses CRX (Homo sapiens, UniProt O43186 1-299). The following applies: protein: recombinant; tags: N-terminal GST; dsDNA, one strand shown. The essentials:
as §1

The target in assay [19] is ETV1 (Homo sapiens, UniProt P50549 1-477). The following applies: protein: recombinant; tags: N-terminal GST; dsDNA, one strand shown. Put shortly: as §1
ETV1, sequence (P50549 whole entry): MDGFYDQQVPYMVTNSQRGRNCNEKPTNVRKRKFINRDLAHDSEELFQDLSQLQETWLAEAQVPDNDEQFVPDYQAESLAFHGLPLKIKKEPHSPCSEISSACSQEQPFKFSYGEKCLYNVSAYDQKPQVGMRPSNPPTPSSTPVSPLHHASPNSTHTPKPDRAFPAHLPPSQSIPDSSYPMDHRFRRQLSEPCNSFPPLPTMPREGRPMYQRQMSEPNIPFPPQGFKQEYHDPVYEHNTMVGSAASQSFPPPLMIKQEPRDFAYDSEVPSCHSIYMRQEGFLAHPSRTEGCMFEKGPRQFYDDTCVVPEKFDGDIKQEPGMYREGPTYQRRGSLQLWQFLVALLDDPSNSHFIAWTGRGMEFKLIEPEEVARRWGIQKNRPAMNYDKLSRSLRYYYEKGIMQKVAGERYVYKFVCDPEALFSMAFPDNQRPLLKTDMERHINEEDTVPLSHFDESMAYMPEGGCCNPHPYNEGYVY

CRX, sequence (O43186 whole entry): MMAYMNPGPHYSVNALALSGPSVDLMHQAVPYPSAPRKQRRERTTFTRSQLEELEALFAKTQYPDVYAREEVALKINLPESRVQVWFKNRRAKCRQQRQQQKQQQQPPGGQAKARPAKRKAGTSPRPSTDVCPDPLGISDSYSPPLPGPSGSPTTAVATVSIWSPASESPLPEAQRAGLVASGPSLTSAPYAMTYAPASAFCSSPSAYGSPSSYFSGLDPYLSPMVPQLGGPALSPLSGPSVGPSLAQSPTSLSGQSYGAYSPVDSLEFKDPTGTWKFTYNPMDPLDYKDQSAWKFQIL
ELF4, sequence (Q99607 whole entry): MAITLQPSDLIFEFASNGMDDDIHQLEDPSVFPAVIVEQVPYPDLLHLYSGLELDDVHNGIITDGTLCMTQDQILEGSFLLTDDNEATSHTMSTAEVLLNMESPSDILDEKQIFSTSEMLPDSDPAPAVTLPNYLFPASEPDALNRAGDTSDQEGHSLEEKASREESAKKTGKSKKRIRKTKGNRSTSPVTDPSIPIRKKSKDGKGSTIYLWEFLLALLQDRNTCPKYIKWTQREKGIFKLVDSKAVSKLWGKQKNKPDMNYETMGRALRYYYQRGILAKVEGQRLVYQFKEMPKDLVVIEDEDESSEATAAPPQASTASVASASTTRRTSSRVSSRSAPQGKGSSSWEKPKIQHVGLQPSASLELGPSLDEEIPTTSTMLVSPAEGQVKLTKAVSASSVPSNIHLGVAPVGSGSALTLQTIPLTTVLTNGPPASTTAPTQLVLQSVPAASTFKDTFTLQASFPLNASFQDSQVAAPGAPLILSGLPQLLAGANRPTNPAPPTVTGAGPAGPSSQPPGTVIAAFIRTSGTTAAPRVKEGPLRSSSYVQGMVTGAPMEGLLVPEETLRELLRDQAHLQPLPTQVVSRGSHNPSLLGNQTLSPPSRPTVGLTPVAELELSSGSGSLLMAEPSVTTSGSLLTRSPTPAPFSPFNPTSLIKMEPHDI
HSF1, sequence (Q00613 whole entry): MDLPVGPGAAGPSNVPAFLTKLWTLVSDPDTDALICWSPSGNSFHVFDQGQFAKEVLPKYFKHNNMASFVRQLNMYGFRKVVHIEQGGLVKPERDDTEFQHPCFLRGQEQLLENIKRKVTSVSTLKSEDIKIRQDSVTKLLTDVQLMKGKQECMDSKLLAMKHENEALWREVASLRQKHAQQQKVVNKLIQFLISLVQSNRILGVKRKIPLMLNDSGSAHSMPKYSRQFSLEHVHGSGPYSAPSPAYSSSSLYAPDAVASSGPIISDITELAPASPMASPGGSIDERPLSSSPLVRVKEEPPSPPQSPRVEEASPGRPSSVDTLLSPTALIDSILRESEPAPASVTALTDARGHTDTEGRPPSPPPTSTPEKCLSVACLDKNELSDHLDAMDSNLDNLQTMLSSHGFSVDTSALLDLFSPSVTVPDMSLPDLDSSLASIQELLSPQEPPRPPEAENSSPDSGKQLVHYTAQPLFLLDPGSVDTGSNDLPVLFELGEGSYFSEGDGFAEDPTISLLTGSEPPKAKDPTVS
ELF1, sequence (P32519 whole entry): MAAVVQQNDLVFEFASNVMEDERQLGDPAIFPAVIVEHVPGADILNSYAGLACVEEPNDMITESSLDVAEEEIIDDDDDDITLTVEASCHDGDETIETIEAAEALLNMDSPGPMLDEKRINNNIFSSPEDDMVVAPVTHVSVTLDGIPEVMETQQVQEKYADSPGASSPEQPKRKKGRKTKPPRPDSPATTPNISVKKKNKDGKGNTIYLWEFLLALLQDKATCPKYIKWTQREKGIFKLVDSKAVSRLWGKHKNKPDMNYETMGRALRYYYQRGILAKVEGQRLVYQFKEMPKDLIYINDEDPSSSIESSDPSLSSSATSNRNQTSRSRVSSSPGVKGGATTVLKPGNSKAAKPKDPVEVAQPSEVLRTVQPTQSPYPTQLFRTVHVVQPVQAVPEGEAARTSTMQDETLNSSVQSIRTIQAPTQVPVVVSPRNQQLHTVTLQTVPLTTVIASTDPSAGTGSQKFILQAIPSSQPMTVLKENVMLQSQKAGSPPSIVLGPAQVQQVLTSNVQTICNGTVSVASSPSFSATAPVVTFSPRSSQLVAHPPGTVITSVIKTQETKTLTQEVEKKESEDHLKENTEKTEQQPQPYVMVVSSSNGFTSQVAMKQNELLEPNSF
SPIB, sequence (Q01892 whole entry): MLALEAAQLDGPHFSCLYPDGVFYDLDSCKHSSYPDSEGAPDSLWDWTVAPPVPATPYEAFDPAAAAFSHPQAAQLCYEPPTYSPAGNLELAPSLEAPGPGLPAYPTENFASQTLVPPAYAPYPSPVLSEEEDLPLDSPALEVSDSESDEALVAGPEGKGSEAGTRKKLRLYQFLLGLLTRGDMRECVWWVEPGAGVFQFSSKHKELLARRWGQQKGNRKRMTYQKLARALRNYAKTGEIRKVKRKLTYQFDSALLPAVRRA
ETV5, sequence (P41161 whole entry): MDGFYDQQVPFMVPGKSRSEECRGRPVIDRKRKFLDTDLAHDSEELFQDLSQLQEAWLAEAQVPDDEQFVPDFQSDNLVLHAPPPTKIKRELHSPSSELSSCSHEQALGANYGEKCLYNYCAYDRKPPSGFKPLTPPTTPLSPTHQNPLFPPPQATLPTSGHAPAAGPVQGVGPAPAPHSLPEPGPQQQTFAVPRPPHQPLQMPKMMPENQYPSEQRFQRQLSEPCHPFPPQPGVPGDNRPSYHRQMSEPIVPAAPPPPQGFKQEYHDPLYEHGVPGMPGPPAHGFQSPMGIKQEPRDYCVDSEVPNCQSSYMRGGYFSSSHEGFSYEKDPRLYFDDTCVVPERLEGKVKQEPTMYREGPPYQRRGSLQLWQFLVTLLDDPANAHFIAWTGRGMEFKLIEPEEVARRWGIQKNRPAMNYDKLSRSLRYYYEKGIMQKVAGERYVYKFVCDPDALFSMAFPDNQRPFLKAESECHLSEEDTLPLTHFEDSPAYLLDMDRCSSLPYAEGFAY

With TTTGGG, the binding signal was 1.27 fold enrichment (6-mer frequency, TF over GST control) in [1]; 1.34 fold enrichment (6-mer frequency, TF over GST control) in [2]; 1.37 fold enrichment (6-mer frequency, TF over GST control) in assay [3]; 1.25 fold enrichment (6-mer frequency, TF over GST control) in assay [4]; 1.25 fold enrichment (6-mer frequency, TF over GST control) in assay [5]; 1.28 fold enrichment (6-mer frequency, TF over GST control) in [6]. Also, the binding signal in assay [7] is 1.4 fold enrichment (6-mer frequency, TF over GST control); in assay [8], 1.18 fold enrichment (6-mer frequency, TF over GST control); in [9], 1.29 fold enrichment (6-mer frequency, TF over GST control); in assay [10], 1.31 fold enrichment (6-mer frequency, TF over GST control); in [11], 1.39 fold enrichment (6-mer frequency, TF over GST control); in assay [12], 1.36 fold enrichment (6-mer frequency, TF over GST control). For the same sequence, the binding signal in assay [13] is 1.16 fold enrichment (6-mer frequency, TF over GST control); in assay [14], 1.41 fold enrichment (6-mer frequency, TF over GST control); in assay [15] it was 1.41 fold enrichment (6-mer frequency, TF over GST control); in assay [16], 1.42 fold enrichment (6-mer frequency, TF over GST control); in [17], 1.7 fold enrichment (6-mer frequency, TF over GST control); in assay [18], 1.57 fold enrichment (6-mer frequency, TF over GST control). The binding signal in assay [19] was 1.43 fold enrichment (6-mer frequency, TF over GST control).

For the origin of these results see paper PMC7862700, “An all-to-all approach to the identification of sequence-specific readers for epigenetic DNA modifications on cytosine”.
